This is an account of results in PubChem BioAssay (NCI).

About 79,000 compounds went through this panel and 15% of them were active in at least one assay; those are over-represented in the sample as a whole. Unmarked numbers belong to inactive results. Activity calls are given as the source filed them. Cut-off read from the data, not from the text of the source: active = growth inhibition above about 70%; inactive = the rest.

The nature of test [1]: NCI Yeast Anticancer Drug Screen. Data for the rad50 strain (AID 155).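 Note: 0% = growth of vehicle-only cultures of the same strain.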 The note with it: S. cerevisiae rad50 strain growth inhibition; at 50.0 µM; active compounds read high. An outline of the steps: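 Readout: growth inhibition relative to vehicle-treated cultures. Compound exposure was carried out in a genetically defined yeast strain deficient in DNA damage repair.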
Test [2] in a line: NCI Yeast Anticancer Drug Screen. Data for the mec2-1 strain (AID 157). As to conditions: S. cerevisiae mec2-1 strain, at 50.0 µM, active compounds read high. In a few lines:
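Vehicle-treated cultures served as reference for growth inhibition of compound-exposed mec2-1 yeast.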

A short description of test [3]: NCI Yeast Anticancer Drug Screen. Data for the sgs1 mgt1 strain (AID 161).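 Note: 0% = growth of cultures given vehicle only.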 The note with it: S. cerevisiae sgs1 mgt1 strain, at 50.0 µM, active compounds read high. In a few lines: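 Inhibition of yeast growth, normalised to vehicle-treated controls, is reported for a strain bearing genetic alterations in DNA damage repair.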
Test [4] is described as follows: NCI Yeast Anticancer Drug Screen. Data for the cln2 rad14 strain (AID 165).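 Note: 0% = growth equal to vehicle treated cultures.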 The note with it: S. cerevisiae cln2 rad14 strain, at 50.0 µM, active compounds read high. In a few lines:
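Each compound was tested on cln2 rad14 yeast. Inhibition of growth was calculated against vehicle-exposed controls.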

Test [5] is described as follows: NCI Yeast Anticancer Drug Screen. Data for the bub3 strain (AID 167). As to conditions: S. cerevisiae bub3 mutant strain, at 50.0 µM, active compounds read high. An outline of the steps:
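Readout: yeast growth inhibition, expressed relative to vehicle-only wells. The test organism is a mutant strain from a panel with lesions in DNA repair or checkpoint genes.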

A short description of test [6]: NCI Yeast Anticancer Drug Screen. Data for the mlh1 rad18 strain (AID 175). As to conditions: S. cerevisiae mlh1 rad18 strain growth inhibition; at 50.0 µM; active compounds read high. An outline of the steps:
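Vehicle-treated cultures served as the reference for growth inhibition in a yeast strain carrying DNA damage repair alterations exposed to each compound.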

On to `CC(=O)OCc1cccc(O)c1C(=O)CCC=C(C)C`, for which the growth inhibition in test [1] is -4.4%; in test [2], -17.1%; in test [3], 8.15%; in test [4], -10.9%; in test [5], -6.7%; in test [6], -63.5%.
As to `CCCCCCCCCCCCCCCC(=O)O[C@@H]1[C@@H](C)[C@@]2(O)[C@@H](C=C(CO)C[C@]3(O)C(=O)C(C)=C[C@@H]23)[C@H]2[C@]1(OC(C)=O)[C@]2(C)CO`, the growth inhibition in test [1] is 14.8%; in test [2], 2.75%; in test [3], 20.1%; in test [4] it was 30.9%; in test [5], 21.1%; in test [6], -71.2%.
Take `O=C(CC/[N+]([O-])=C/c1ccccc1)OCc1ccccc1`: the growth inhibition in test [1] is 24.9%; in test [2], 20.8%; in test [3] it was 1.3%; in test [4], 12%; in test [5] it was 21.8%; in test [6] it was 52.5%.
Regarding `COc1cc(-c2ccc(N=C=O)c(OC)c2)ccc1N=C=O`, the growth inhibition in test [1] is -4%; in test [2], -27.4%; in test [3], 9.8%; in test [4], -5.7%; in test [5], 29.9%; in test [6], -8.15%.
As for `CN(C)c1nc2oc(-c3ccccc3)c(-c3ccccc3)c2c2nnnn12`, the growth inhibition in test [1] is 12%; in test [2], 8.05%; in test [3] it was 2.65%; in test [4], 15.8%; in test [5], 1.65%; in test [6] it was -11.9%.
Turning to `C1COC2(C1)CCCO2`, the growth inhibition is 21.6% in test [1]; -0.5% in test [2]; -27.2% in test [3]; 3.5% in test [4]; 23.2% in test [5]; -2.95% in test [6].
Turning to `CCCCCCCCCCCCCCCCO`, the growth inhibition was -14.4% in test [1]; -14.2% in test [2]; -13.6% in test [3]; -16.3% in test [4]; -15.2% in test [5]; -12.4% in test [6].
Turning to `O=c1c(=[n+]2ccc(=C([O-])c3ccccc3)cc2)/c(=N/S(=O)(=O)c2ccccc2)c(=O)c2ccccc12`, the growth inhibition in test [1] was 19.2%; in test [2] it was 33.1%; in test [3], 39.8%; in test [4], 7%; in test [5] it was 12.8%; in test [6] it was 26.4%.
Take `CN(C)Cc1[nH]c(=O)[nH]c(=O)c1O`: the growth inhibition in test [1] is -9.05%; in test [2], -8.75%; in test [3], -11.9%; in test [4], -38.8%; in test [5], -21.5%; in test [6] it was -45.3%.
Take `CCN(CC)[Si](C)(C)N(CC)CC`: the growth inhibition in test [1] is -20.2%; in test [2], -24.4%; in test [3] it was -1.2%; in test [4], -41%; in test [5], -4.5%; in test [6] it was 8.1%.
As for `C/C(=N/NC(=S)Nc1cccc(Cl)c1)c1cccc(/C(C)=N\NC(=S)Nc2cccc(Cl)c2)n1`, the growth inhibition in test [1] is 47%; in test [2], 46%; in test [3] it was 62.6%; in test [4] it was 20.3%; in test [5] it was 62.4%; in test [6], 56.9%.
`CCCCCCC(c1ccc(N(C)C)cc1)c1ccc(N(C)C)cc1`: the growth inhibition in test [1] was -6.95%; in test [2], 15.7%; in test [3] it was -4.45%; in test [4], 13.1%; in test [5], 24.9%; in test [6] it was 29.9%.
Turning to `CN(c1ccccc1Cl)S(=O)(=O)c1ccc([N+](=O)[O-])cc1`, the growth inhibition was -14.2% in test [1]; -45.9% in test [2]; 12.2% in test [3]; 3.9% in test [4]; 26.4% in test [5]; -2.25% in test [6].
Take `CNc1ccc(OC)cc1S(=O)(=O)c1ccccc1[N+](=O)[O-]`: the growth inhibition in test [1] is 2.25%; in test [2], -35.4%; in test [3], 35.6%; in test [4], 18.7%; in test [5] it was 4.75%; in test [6], -22.2%.
In the case of `CCCCCCCCCCCCCC(=O)Oc1ccc([N+](=O)[O-])cc1`, the growth inhibition in test [1] was -2.65%; in test [2] it was 0.05%; in test [3] it was -13.1%; in test [4] it was 11.2%; in test [5], -9.2%; in test [6] it was 14.4%.
For `C[N+](C)(C)CC(=O)N/N=C(\C(=O)Nc1ccc(Cl)cc1)C1C(=O)N(c2ccccc2)N=C1N` (stereo not given), the growth inhibition in test [1] is -15.4%; in test [2], 1.25%; in test [3], -14.8%; in test [4] it was -13.8%; in test [5], -6.95%; in test [6], 17.6%.
Consider `CCCCCCCCCCCC[N+]1(C)CCS(=O)CC1` (stereo not given), for which the growth inhibition in test [1] was 84.7% (active); in test [2] it was 84.3% (active); in test [3], 80% (active); in test [4] it was 70.7% (active); in test [5] it was 63.4%; in test [6], 85.3% (active).
`CCOC(=O)NN(C(=O)OCC)c1c(C)[nH]c2ccccc12`: the growth inhibition is 20.3% in test [1]; 10.6% in test [2]; 19.4% in test [3]; -10.6% in test [4]; 4.65% in test [5]; 24.5% in test [6].
For the compound `NC(=O)c1nc2ccccc2nc1Nc1ccc(Cl)cc1Cl`, the growth inhibition in test [1] is 29%; in test [2], 10.2%; in test [3] it was 7.55%; in test [4], -0.9%; in test [5] it was 13%; in test [6], 23.2%.
As for `O=C(C[N+]12CC=C(CO)C1C(O)CC2)c1ccc(Br)cc1` (stereo not given), the growth inhibition in test [1] was 5.55%; in test [2] it was -6.25%; in test [3] it was -15.5%; in test [4], -24.4%; in test [5] it was 3.35%; in test [6], -4%.
